USP2a block – qHTS Assay for Inhibitors of Ubiquitin-specific Protease USP2a Using CHOP2 as the Reporter. Ubiquitin carboxyl-terminal hydrolase 2 (Homo sapiens), O75604. USP2 core, Ub-CHOP2 coupled fluorogenic reporter, 485/531. Potency, µM (highest dose often 38.3 µM), inactives show top-dose activity change, negative = inhibition, most hits filed as inhibitors. 330,000 tested, 0.01% active. AID 463254, 2010;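 also: potency is read from the fitted curve at half-maximal effect; plate controls were DMSO wells for no effect and full inhibition by NEM control for full effect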
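USP2 core (10nM final) preincubated 30min RT with compound in 20mM Tris-HCl pH 8.0, 2mM CaCl2, 2mM beta-mercaptoethanol, 0.05% CHAPS; 25nM Ub-CHOP2 plus 25nM reporter substrate added, fluorescence (Ex485/Em531) read after 60min.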
Eya2 inh – qHTS Assay for Inhibitors of the Phosphatase Activity of Eya2; Protein phosphatase EYA2 (Homo sapiens), O00167; recombinant Eya2, OMFP fluorescence dephosphorylation (OMFP is methylfluorescein phosphate); Potency, µM (series often up to 76.9 µM), without a hit: at the highest dose activity, negative = inhibition, usual class: inhibitors; 330,000 tested, 0.006% active; AID 488837, 2010; also: potency is read from the fitted curve at half-maximal effect
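Eya2 protein (added as 0.2 uM solution) was preincubated with compound for 10 min at ambient temperature in 50 mM HEPES pH 7.5, 50 mM NaCl, 5 uM MgCl2, 0.05% BSA, 1 mM DTT. OMFP (added at 50 uM) then reacted 10 min; fluorescence read at 485/525 nm.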
Six1-Eya2 inh – qHTS Assay for Inhibitors of the Six1/Eya2 Interaction; Homeobox protein SIX1 (Homo sapiens) + Protein phosphatase EYA2 (Homo sapiens), …; AlphaScreen GST-Six1/His-Eya2 binding, biochemical; hits give low values; activity change, % (concentration not given with the values); 360,000 tested, 0.56% active; AID 651725, 2012; in the data active = activity change below about -65%; inconclusive = mostly about -30% to -63%
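AlphaScreen with GST-Six1 and His-Eya2 (5X mix: 250 nM and 500 nM), glutathione donor and nickel acceptor beads; buffer 50 mM Tris pH 8.0, 300 mM NaCl, 1 mM TCEP; 1 h at 37 C in the dark.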
RGS4 inh – Inhibitors of Regulator of G Protein Signaling (RGS) 4: qHTS | 390,000 tested, 0.039% active | Regulator of G-protein signaling 4 (Homo sapiens), P49798 | Potency, µM (highest dose often 114 µM), inactives show top-dose activity change, negative = inhibition, most hits filed as inhibitors | Transcreener GDP fluorescence polarization, RGS4-accelerated GTP hydrolysis | AID 504845, 2011; also: potency is read from the fitted curve at half-maximal effect; nearly all actives have a fitted effect of over 75% in size
Target sequence (P49798 whole entry, looked up): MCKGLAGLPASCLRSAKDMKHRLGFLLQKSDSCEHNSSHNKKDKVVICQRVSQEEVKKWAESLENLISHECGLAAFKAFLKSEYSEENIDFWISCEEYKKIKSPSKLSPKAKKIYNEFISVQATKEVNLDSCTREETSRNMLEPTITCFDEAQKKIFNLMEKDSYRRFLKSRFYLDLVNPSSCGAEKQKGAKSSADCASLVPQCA
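MLSMR compounds (23 nl, pin-transferred) preincubated 10 min at room temperature with a 500nM (2x) first reagent, then RGS4 at 900nM (2x) plus Transcreener GDP mix added; fluorescence polarization (620/688 nm) read before and after 90 min at 30 °C.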
CtBP-E1A blk – qHTS Assay for Inhibitors of the CtBP/E1A Interaction. CtBP / adenovirus E1A interaction (AlphaScreen). AlphaScreen GST-E1A/His-CtBP binding, 1536-well; hits give low values. activity change, % (no concentration beside the values). 340,000 tested, 0.49% active. AID 651724, 2012; in the data active = activity change below about -65%; inconclusive = mostly about -30% to -63%
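Steps: dispense buffer (Tris pH 8.0, NaCl 300 mM, TCEP 1 mM, BSA, Tween 20); add 5X protein mix (GST-E1A, His-CtBP, 125 nM each); pin 23 nL compound; 2 h at 37 °C, dark; add 5X beads (50 ug/mL); 1 h; read.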
PI4K2A inh – qHTS for small molecular inhibitors of PI4K2A. activity change, negative = inhibition, % at 76.9 µM. 420,000 tested, 0.13% active. purified PI4K2A, ADP-Glo luminescence, 1 h; hits give low values. AID 1346378, 2018. Phosphatidylinositol 4-kinase type 2-alpha (Homo sapiens), Q9BTU6; in the data active = activity change below about -50%; inconclusive = mostly about -30% to -49%;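 also: -100% = wells without enzyme as full effect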
Target sequence (Q9BTU6 whole entry, looked up): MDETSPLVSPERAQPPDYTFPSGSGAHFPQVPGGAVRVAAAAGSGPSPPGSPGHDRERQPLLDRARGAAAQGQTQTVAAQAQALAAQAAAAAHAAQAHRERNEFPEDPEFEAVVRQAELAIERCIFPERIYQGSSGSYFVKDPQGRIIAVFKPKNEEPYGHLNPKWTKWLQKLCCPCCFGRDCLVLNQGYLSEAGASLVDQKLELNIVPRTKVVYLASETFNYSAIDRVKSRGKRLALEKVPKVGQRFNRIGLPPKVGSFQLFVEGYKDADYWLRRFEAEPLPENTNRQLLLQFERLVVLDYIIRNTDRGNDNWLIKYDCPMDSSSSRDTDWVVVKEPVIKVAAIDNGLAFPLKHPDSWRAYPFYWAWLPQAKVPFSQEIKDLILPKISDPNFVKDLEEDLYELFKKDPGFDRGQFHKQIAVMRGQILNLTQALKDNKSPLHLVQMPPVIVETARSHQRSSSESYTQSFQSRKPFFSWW
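ADP-Glo luminescence measured ADP generated by PI4K2A enzyme (4 ug/mL before mixing) with 1.2 mM PI substrate (pre-mix) and 300 microM ATP (pre-mix). Tris pH7.5 buffer with MgCl2, Triton X-100; 1 h reaction at ambient temperature.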
Numbers without * were called inactive; ? = inconclusive; nt = no result shown; [ ] = dose if it differs, or a comment. Sampled rows, rich in hits. Any-hit rate of the full collection: about 0.72%. Unless noted, calls follow the shape of the dose curve; as a rule, active = well fitted curve in the direction sought with a large enough effect; inconclusive = small, poorly fitted or top-dose-only effect, or another doubt; inactive = no such curve, though single readings can be large; an effect the other way counts as inactive or inconclusive. Unless noted, % is scaled to controls: 0 for no effect and ±100 for the full control effect.

SMILES | USP2a block | Eya2 inh | Six1-Eya2 inh | RGS4 inh | CtBP-E1A blk | PI4K2A inh
O=Nc1ccc(O)c2ncccc12 | 2% | 0% | -89* | 13% | nt | -8
CC1=Nc2cc(C(=O)NC(C)C)ccc2Sc2ccc(C)cc21 | nt | nt | nt | 11% | nt | -12
O=C(CSc1nc(-c2ccc(F)cc2)nc2c1Cc1ccccc1O2)Nc1ccc(C(=O)O)cc1 | 4% | 5% | -24 | ? | -12 | -1
O=C(O)c1cc(S(=O)(=O)Nc2ccc3oc(=O)sc3c2)ccc1O | 3% | 6% | -9 | ? | -9 | -68*
O=C(CCn1c(=O)c2sccc2n(CC(=O)Nc2ccccc2)c1=O)NCc1ccccc1Cl | nt | nt | nt | -7% | nt | -3
C=CCN1C(=O)[C@@H](CC(=O)N2CCN(C(=O)c3ccco3)CC2)[C@]2(C(=O)OCC)CCCCC/C=C/12 | nt | nt | nt | nt | nt | -1
COC(=O)[C@]12C[C@H](CC(=O)NCCCN3CCCC3=O)C(=O)N(Cc3cccc4ccccc34)C1=C[C@H](COCc1ccccc1)O[C@@H]2C | nt | nt | nt | nt | nt | -3
COc1ccccc1N1CCN(c2cc(C)nc3nncn23)CC1 | nt | nt | nt | -6% | nt | -2
CSc1nc(N)n2nc(C(C)(C)C)cc2n1 | -1% | -1% | 3 | -45% | -2 | -2
Nc1c(SCCC(=O)O)ccc2c1C(=O)c1ccccc1C2=O | -1% | -18% | -67* | -31% | -15 | -21
O=C(N/N=C/C=C/c1ccccc1)c1cnccn1 | 0% | 7% | 13 | -35% | 0 | 7
Oc1cncc(-c2cccnc2)c1 | -1% | 17% | 0 | 4% | 8 | 1
COc1cc2c(cc1OC)-c1cc(Nc3cccc(F)c3)nc(=O)n1CC2 | -2% | 10% | -79* | -1% | -10 | -7
Cc1ccc(OCC(=O)Nc2nc(-c3ccccn3)cs2)c(C)c1 | -4% | 0% | ? | -29% | ? | 0
CCOc1ccc(C(=O)Nc2nnc(SCc3cc(=O)n4ccccc4n3)s2)cc1 | nt | nt | nt | 5% | nt | -5
CN1/C(=C\C(=S)Nc2ccccc2)C(C)(C)c2ccccc21 | 1% | -13% | -28 | 1% | -22 | -4
Cn1c(/C=C/c2ccccc2)nc2ccccc21 | -1% | 0% | 10 | 13% | nt | -66*
O=C(NCc1ccccc1)Nc1ccccc1C(=O)N1CCCC1 | nt | nt | nt | nt | nt | 1
O=C1c2ccccc2-c2onc3ccc(NCc4ccco4)c1c23 | ? | ? | -85* | ? | -93* | -20
CC(=O)c1c(C)oc2ccc(NS(=O)(=O)c3ccc(O)c(C(=O)O)c3)cc12 | 1% | -5% | -7 | 47% | -8 | -21
Cc1sc2ncn(CC(=O)N3CCN(c4ccc(F)cc4)CC3)c(=O)c2c1S(=O)(=O)N1CCCCC1 | nt | nt | nt | 9% | nt | -1
Cc1ccc(-n2nnc(-c3nccn3C)n2)cc1 | -2% | 17% | 3 | -3% | 3 | -53*
Cc1nn(-c2cccc(Cl)c2)c2c1C(c1ccncc1)C(C#N)=C(N)O2 (stereo unspecified) | 0% | -2% | ? | -41% | ? | -6
O=C(CSc1nc2ccccc2s1)N/N=C/c1cc([N+](=O)[O-])ccc1O | 4% | 0% | ? | -20% | -68* | 7
CCOC(=O)c1c(S(=O)(=O)N2CCC(C(=O)Nc3ccccc3OC)CC2)c(C)n(CC)c1C | nt | nt | nt | -10% | nt | 0
SMILES | USP2a block | Eya2 inh | Six1-Eya2 inh | RGS4 inh | CtBP-E1A blk | PI4K2A inh
Cc1ccc(CNC(=O)C2CCN(S(=O)(=O)c3c(C)noc3/C=C/c3cccs3)CC2)cc1 | nt | nt | nt | -7% | nt | 10
C/C(=N\OCC(=O)N/N=C/c1ccccc1)c1cccs1 | 5% | -18% | 2 | 27% | 4 | -4
CC1CCc2nc3ccc(S(=O)(=O)N4CCC(C(=O)NCc5ccccc5Cl)CC4)cc3c(C(=O)O)c2C1 (stereo unspecified) | 1% | -5% | -73* | -21% | -66* | -5
O=C(Nc1nc2ccccc2[nH]1)c1ccc(Cl)c(S(=O)(=O)N2CCCC2)c1 | -7% | 0% | ? | 2% | -73* | 1
COc1ccc(-c2cnnn2-c2ccc(NC(=O)c3c(F)cccc3F)cc2)cc1 | nt | nt | nt | -15% | nt | -9
CC(Oc1ccccc1)C(=O)NNC(=O)c1ccccn1 (stereo unspecified) | 0% | 1% | -67* | -9% | 22 | -2
OCCN1CCN(C(c2cccs2)c2ccc3cccnc3c2O)CC1 (stereo unspecified) | 2% | 4% | nt | nt | nt | nt
CC(C)N(C(=O)[C@H]1C[C@H](CC(=O)NCCCn2ccnc2)C(=O)N2CCc3c([nH]c4ccc(Cl)cc34)[C@]12C)C(C)C | 1% | -9% | -10 | -36% | -7 | 4
Cc1ccc(NC2=CC(=O)C(=O)c3ccccc32)cc1 | -5% | -22% | -20 | -32% | ? | -66*
O=C(N/N=C\c1ccc([N+](=O)[O-])o1)c1cncc(Br)c1 | -1% | 1% | ? | -24% | ? | -1
CCCCC(CCC(=O)Nc1ccn(-c2ccccc2)n1)C(=O)O (stereo unspecified) | 11% | 40µM* | 3 | 24%[11.4 µM] | 0 | -1
O=c1[nH][nH]cc1C=Nc1ccccc1Cl | 10% | 4% | 14 | -17% | nt | -7
O=[N+]([O-])c1ccc(Sc2cccc3cccnc23)c([N+](=O)[O-])c1 | 3% | 16% | -94* | -45% | -98* | -28
Cc1ccc(C(=O)Nc2ccc(C(=O)N3CCCCC3)cc2)o1 | 1% | 8% | -17 | 27% | -24 | -53*
Cc1nnc(C)c2c(C)n(-c3cccc4cccnc34)c(C)c12 | 2% | -6% | nt | nt | nt | nt
O=[N+]([O-])c1ccc(Cl)c2cccnc12 | 3% | -3% | -11 | 10% | -2 | -1
CC(C)(C)OC(=O)N1CCN(C(c2ccnc3ccccc23)c2nnnn2-c2ccc3c(c2)OCCO3)CC1 (stereo unspecified) | nt | nt | -10 | nt | -4 | 2
CC1c2ccccc2CN1NC(=O)c1ccc(Cl)c(S(N)(=O)=O)c1 (stereo unspecified) | nt | nt | nt | nt | nt | 1
